Inconclusive results are not listed. The source made the active and inactive calls. Unless noted, calls follow the shape of the full dose curve.
Legend:
[1] = qHTS for Inhibitors of the Functional Ribonucleoprotein Complex (vRNP) of Lassa (LASV) Arenavirus: LASV Primary Screen - GLuc reporter signal (AID 1347082; calls by dose curve; tested in HEK293 reporter line; also: nearly all actives have a fitted effect of over 60% in size)
[2] = qHTS for Inhibitors of the Functional Ribonucleoprotein Complex (vRNP) of Lassa (LASV) Arenavirus: Viability assay - alamar blue signal for LASV Primary Screen (AID 1347083; calls by dose curve; tested in HEK293 reporter line; also: nearly all actives have a fitted effect of over 80% in size)
[3] = qHTS for Inhibitors of the Functional Ribonucleoprotein Complex (vRNP) of Lymphocytic Choriomeningitis Arenaviruses (LCMV): Viability assay - alamar blue signal for LCMV Primary Screen (AID 1347085; calls by dose curve; tested in HEK293 reporter line; also: nearly all actives have a fitted effect of over 80% in size)
[4] = target: Nucleoprotein (Lymphocytic choriomeningitis virus (strain Armstrong)) (UniProt P09992); test: qHTS for Inhibitors of the Functional Ribonucleoprotein Complex (vRNP) of Lymphocytic Choriomeningitis Arenaviruses (LCMV): LCMV Primary Screen - GLuc reporter signal (AID 1347086); also: nearly all actives have a fitted effect of over 70% in size
% is scaled to controls: 0 for no effect and ±100 for the full control effect.
Also: series mostly up to about 57 µM.

Nucleoprotein (Lymphocytic choriomeningitis virus (strain Armstrong)), sequence (P09992 whole entry, looked up): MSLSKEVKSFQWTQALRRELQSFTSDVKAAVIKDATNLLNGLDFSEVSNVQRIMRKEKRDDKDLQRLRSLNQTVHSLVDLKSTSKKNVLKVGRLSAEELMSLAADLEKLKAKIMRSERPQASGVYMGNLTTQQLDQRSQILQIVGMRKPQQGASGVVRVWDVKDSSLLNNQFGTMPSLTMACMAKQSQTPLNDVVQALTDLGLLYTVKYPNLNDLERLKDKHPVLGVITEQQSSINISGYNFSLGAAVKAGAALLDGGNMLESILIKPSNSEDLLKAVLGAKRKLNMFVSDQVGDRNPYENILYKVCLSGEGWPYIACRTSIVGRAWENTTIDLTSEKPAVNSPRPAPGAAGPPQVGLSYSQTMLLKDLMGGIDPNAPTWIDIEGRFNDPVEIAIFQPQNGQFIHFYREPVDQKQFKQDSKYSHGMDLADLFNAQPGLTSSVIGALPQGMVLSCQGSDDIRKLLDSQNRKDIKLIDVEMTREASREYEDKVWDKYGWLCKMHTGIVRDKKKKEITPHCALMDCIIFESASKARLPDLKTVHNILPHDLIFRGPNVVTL

CN(C)[C@@H](CCOc1cccc2ccccc12)c1ccccc1
inactive: Potency [1] | Potency [2] | Potency [3] | Potency [4]

CN1CCCN(C(c2ccccc2)c2ccc(Cl)cc2)CC1 (centres undefined)
inactive: Potency [1] | Potency [2] | Potency [3] | Potency [4]

O=c1[nH]c(=O)c2[nH]c(=O)[nH]c2[nH]1
inactive: activity change, negative = inhibition [1] -5.36% [at 11.5 µM] | activity change, negative = reduced viability [2] 13.2% [at 11.5 µM] | activity change, negative = lower viability [3] -14.6% [at 11.5 µM] | activity change, negative = inhibition [4] 20.2% [at 11.5 µM]

Cc1cc(C(C)(C)C)cc(C)c1CC1=NCCN1
inactive: Potency [1] | Potency [2] | Potency [3] | Potency [4]

COCCc1ccc(OCC2CO2)cc1 (centres undefined)
inactive: Potency [1] | Potency [2] | Potency [3] | Potency [4]

Cc1c(-c2ccccc2)oc2c(C(=O)OCCN3CCCCC3)cccc2c1=O
inactive: Potency [1] | Potency [2] | Potency [3] | Potency [4]

COC(=O)C1=C(C)NC(C)=C(C(=O)OC)C1c1ccccc1[N+](=O)[O-]
inactive: Potency [1] | Potency [2] | Potency [3] | Potency [4]

O=C(O)Cc1ccc(CCNS(=O)(=O)c2ccc(Cl)cc2)cc1
inactive: Potency [1] | Potency [2] | Potency [3] | Potency [4]

CC1(C)CCC(C)(C)c2cc(NC(=O)c3ccc(C(=O)O)cc3)ccc21
inactive: Potency [1] | Potency [2] | Potency [3] | Potency [4]

CCCc1nc(C)c2c(=O)[nH]c(-c3cc(S(=O)(=O)N4CCN(CC)CC4)ccc3OCC)nn12
inactive: Potency [1] | Potency [2] | Potency [3] | Potency [4]

C[C@@H](O)[C@H](N)C(=O)O
inactive: Potency [1] | Potency [2] | Potency [3] | Potency [4]

C=Cc1c(C)c2cc3[nH]c(cc4nc(cc5nc(cc1[nH]2)C(C)=C5CCC(=O)O)C(CCC(=O)O)=C4C)c(C)c3C=C
inactive: Potency [1] | Potency [2] | Potency [3] | Potency [4]

CCC(=O)c1ccc(O)cc1
inactive: Potency [1] | Potency [2] | Potency [3] | Potency [4]

C[C@H](N)[C@H](O)c1cccc(O)c1
inactive: Potency [1] | Potency [2] | Potency [3] | Potency [4]

COc1ccc(-n2nc(CCC(=O)N(C)O)cc2-c2ccc(Cl)cc2)cc1
inactive: Potency [1] | Potency [2] | Potency [3] | Potency [4]

CCOC(=O)Cn1cccc1-c1nc(-c2ccc(OC)cc2)c(-c2ccc(OC)cc2)s1
inactive: Potency [1] | Potency [2] | Potency [3] | Potency [4]

CCCOC(=O)c1ccc(N)cc1
inactive: Potency [1] | Potency [2] | Potency [3] | Potency [4]

C=C1c2cccc(O)c2C(O)=C2C(=O)[C@]3(O)C(O)=C(C(N)=O)C(=O)[C@@H](N(C)C)[C@@H]3[C@@H](O)[C@H]12
inactive: Potency [1] | Potency [2] | Potency [3] | Potency [4]

COc1ccc(S(=O)(=O)N2c3ccc(Cl)cc3[C@@](O)(c3ccccc3Cl)[C@H]2C(=O)N2CCC[C@@H]2C(N)=O)cc1OC
inactive: Potency [1] | Potency [2] | Potency [3] | Potency [4]

C[N+](C)(C)CC[N+]1(C)Cc2c(Cl)c(Cl)c(Cl)c(Cl)c2C1
inactive: Potency [1] | Potency [2] | Potency [3] | Potency [4]

CCOCCn1c(N2CCCN(C)CC2)nc2ccccc21
inactive: Potency [1] | Potency [2] | Potency [3] | Potency [4]

CCNC(=O)NCCCOc1cccc(CN2CCCCC2)c1
inactive: Potency [1] | Potency [2] | Potency [3] | Potency [4]

CC1(C)S[C@@H]2[C@H](N=CN3CCCCCC3)C(=O)N2[C@H]1C(=O)O
inactive: Potency [1] | Potency [2] | Potency [3] | Potency [4]

O=C1c2ccccc2S(=O)(=O)N1CCCCN1CCN(c2ncccn2)CC1
inactive: Potency [1] | Potency [2] | Potency [3] | Potency [4]

CN(C)CCOC(c1ccccc1)c1ccc(Br)cc1 (centres undefined)
inactive: Potency [1] | Potency [2] | Potency [3] | Potency [4]

Cc1sccc1Br
inactive: Potency [1] | Potency [2] | Potency [3] | Potency [4]

Cc1ccc(C(C)OC(=O)C2(C)CCC(C(=O)O)C2(C)C)cc1 (centres undefined)
inactive: Potency [1] | Potency [2] | Potency [3] | Potency [4]

O=C(Oc1cccc2cccnc12)c1ccccc1
inactive: Potency [1] | Potency [2] | Potency [3] | Potency [4]

CCCCNc1ccc(C(=O)OCCN(CC)CC)cc1
inactive: Potency [1] | Potency [2] | Potency [3] | Potency [4]

CCCCCCCCCCCCCCC[C@H](O)[C@@H](N)CO
inactive: Potency [1] | Potency [2] | Potency [3] | Potency [4]

CCC1NC(=O)c2cc(S(N)(=O)=O)c(Cl)cc2N1 (centres undefined)
inactive: Potency [1] | Potency [2] | Potency [3] | Potency [4]

Oc1cc(O)c2c(c1)O[C@H](c1ccc(O)c(O)c1)[C@H](O)C2
inactive: Potency [1] | Potency [2] | Potency [3] | Potency [4]

NC(=O)C1(N2CCCCC2)CCN(CCCC(=O)c2ccc(F)cc2)CC1
inactive: Potency [1] | Potency [2] | Potency [3] | Potency [4]

C#CCN(C)Cc1ccccc1
inactive: Potency [1] | Potency [2] | Potency [3] | Potency [4]

N[C@H](Cc1c[nH]c2ccccc12)C(=O)O
inactive: Potency [1] | Potency [2] | Potency [3] | Potency [4]

CNC1CCCN(c2c(F)cc3c(=O)c(C(=O)O)cn(C4CC4)c3c2OC)C1 (centres undefined)
inactive: Potency [1] | Potency [2] | Potency [3] | Potency [4]

CN(Cc1ccc(C(C)(C)C)cc1)Cc1cccc2ccccc12
inactive: Potency [1] | Potency [2] | Potency [3] | Potency [4]

CCc1cc(Cl)c(OC)c(C(=O)NC[C@@H]2CCCN2CC)c1O
inactive: Potency [1] | Potency [2] | Potency [3] | Potency [4]

CCc1cccc(N(C)C(N)=Nc2cccc3ccccc23)c1
inactive: Potency [1] | Potency [2] | Potency [3] | Potency [4]

O=C(Nc1ccc(C(=O)O)c(O)c1)c1ccccc1
inactive: Potency [1] | Potency [2] | Potency [3] | Potency [4]

COc1cc(C(=S)N2CCOCC2)ccc1O
inactive: Potency [1] | Potency [2] | Potency [3] | Potency [4]

CCCCCCc1ccc(O)cc1O
inactive: Potency [1] | Potency [2] | Potency [3] | Potency [4]

CCCCCCCCCCCCCCCCC(C(=O)O)C(O)(CC(=O)O)C(=O)O (centres undefined)
inactive: Potency [1] | Potency [2] | Potency [3] | Potency [4]

O=C(O)CCC(=O)Nc1ccc(S(=O)(=O)Nc2nccs2)cc1
inactive: Potency [1] | Potency [2] | Potency [3] | Potency [4]

CC1=C(CC(=O)O)c2cc(F)ccc2/C1=C\c1ccc(S(C)=O)cc1 (centres undefined)
inactive: Potency [1] | Potency [2] | Potency [3] | Potency [4]

C#C[C@]1(OC(C)=O)CC[C@H]2[C@@H]3CCC4=C/C(=N/O)CC[C@@H]4[C@H]3CC[C@@]21CC
inactive: Potency [1] | Potency [2] | Potency [3] | Potency [4]
